In the library only some 4.1% were active in any assay of this set; here they are far more common.
hcDAF12 agonist – H. contortus DAF-12 nuclear receptor activators, primary screen, cell-based, luminescence, HEK293, lit1-tk-luc reporter | HEK293 hcDAF-12 lit1-tk-luc reporter; 0% DMSO, 100% Δ7-dafachronic acid | activation, % at 6.8 µM | 370,000 tested, 1.4% active;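 active = activation above the mean of all tested compounds plus 3 SD, cut at about 5.5% in these data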;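 note: 100% = response to 3 µM Δ7-dafachronic acid high control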
DAX1 inh-1 – DAX1 (NR0B1) inhibitors, primary screen, cell-based, HEK293, Gal4-DAX1, luciferase luminescence; Nuclear receptor subfamily 0 group B member 1 (Homo sapiens), P51843; AID 504766, 2011; HEK293 Gal4-DAX1 luciferase reporter; inhibition, % at 6.75 µM; 340,000 tested, 0.99% active;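 active = inhibition above the mean over all tested compounds plus 3 SD, cut at about 4.2% in these data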;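 note: 0% = DAX1-transfected cells with DMSO and 100% = empty-vector control cells with DMSO; inhibition shows as a rise in luminescence from relieved DAX1 repression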
hgDAF12 agonist – H. glycines DAF-12 receptor agonists, primary screen, cell-based, luminescence, HEK293, GAL4 fusion, UAS-luciferase; HEK293 GAL4-hgDAF12 UAS-luciferase reporter, agonist luminescence; normalized to butyrate control; 370,000 tested, 1.8% active; activation, % at 6.8 µM;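 active = activation above a cutoff set at the mean of all screened compounds plus 3 SD, cut at about 10% in these data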;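 note: 0% = DMSO wells and 100% = sodium butyrate wells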
ssDAF12 agonist – S. stercoralis DAF-12 nuclear receptor activators, primary screen, cell-based, luminescence, HEK293, GRIP1 co-expression, lit1-tk-luc. Nuclear hormone receptor DAF-12 (Strongyloides stercoralis). HEK293 ssDAF-12/GRIP1 lit1-tk-luc reporter; % of 3 µM dafachronic acid response. activation, % at 6.8 µM. 370,000 tested, 1% active. AID 652126, 2013;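 active = activation above the mean over all tested compounds plus 3 SD, cut at about 0.9% in these data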;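 note: 0% = DMSO-only wells and 100% = 3 µM delta7-dafachronic acid wells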
DAX1 inh-2 – DAX1 (NR0B1) inhibitors on StAR promoter, primary screen, cell-based, luminescence, SF-1 (NR5A1), full-length DAX-1 | HEK293T StAR-luciferase reporter, SF-1/DAX-1 repression relief | inhibition, % at 6.8 µM | 370,000 tested, 1.1% active | AID 652010, 2013;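 active = inhibition above the mean over all tested compounds plus 3 SD, cut at about 3.6% in these data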;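 note: 0% = DAX-1 cells with DMSO and 100% = cells lacking DAX-1 with DMSO; higher inhibition means more luminescence from relief of DAX-1 repression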
hgDAF12 conf – H. glycines DAF-12 receptor agonists, confirmation, cell-based, luminescence, HEK293, GAL4-LBD fusion | shares compounds with hgDAF12 agonist | HEK293 GAL4-hgDAF12 luciferase reporter, agonist mode; percent of butyrate response | activation, % at 6.8 µM | 3,300 tested, 80% active;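 active = mean activation over triplicate wells above the hit cutoff derived from the earlier primary screen, cut at about 11% in these data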;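 note: 0% = DMSO low control and 100% = 2 mM sodium butyrate high control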
LXRb DAF12 ctr – LXR agonists, Gal4 luciferase reporter, confirmation, counter-screen for hgDAF-12 agonist project, cell-based, luminescence, HEK293, H. glycines campaign | shares compounds with hgDAF12 agonist | 24 h | activation, % at 6.8 µM | 3,300 tested, under 10 active;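 active = mean activation of the triplicate above a set limit carried over from the primary screen, none filed active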
Target sequence (P55055 whole entry, looked up, the tested form may be a part): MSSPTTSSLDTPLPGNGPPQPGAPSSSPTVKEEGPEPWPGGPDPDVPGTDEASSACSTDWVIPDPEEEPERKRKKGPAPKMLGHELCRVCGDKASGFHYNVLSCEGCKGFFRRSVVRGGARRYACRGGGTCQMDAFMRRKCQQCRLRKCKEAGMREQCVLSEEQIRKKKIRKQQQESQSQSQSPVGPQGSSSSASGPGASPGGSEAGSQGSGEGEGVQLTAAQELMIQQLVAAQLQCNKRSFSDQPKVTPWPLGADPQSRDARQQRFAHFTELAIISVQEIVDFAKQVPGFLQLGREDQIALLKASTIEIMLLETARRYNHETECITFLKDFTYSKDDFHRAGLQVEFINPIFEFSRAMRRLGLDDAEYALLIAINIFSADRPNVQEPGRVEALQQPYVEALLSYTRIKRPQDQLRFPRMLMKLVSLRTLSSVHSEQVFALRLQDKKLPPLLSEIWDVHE
Numbers without * were called inactive; . = no result given.

SMILES | hcDAF12 agonist | DAX1 inh-1 | hgDAF12 agonist | ssDAF12 agonist | DAX1 inh-2 | hgDAF12 conf | LXRb DAF12 ctr
NS(=O)(=O)c1ccc(CCNC(=O)CSc2nc3ccsc3c(=O)n2CCCCCC(=O)O)cc1 | 2 | 2 | 1 | -1 | -1 | . | .
CCC(=O)Nc1cc2c(cc1Cl)-c1ccccc1C2 | 5.8* | 1 | 18* | 0 | 3 | 17* | 0
CCOC(=O)C1=CCN(S(=O)(=O)c2ccc(Cl)cc2)C1c1cccc(Cl)c1 (stereo not drawn) | -2 | . | 1 | -1 | 0 | . | .
Cc1cccc(-n2ncc3c(N)ncnc32)c1 | 2 | 0 | 6 | -1 | 2 | . | .
C#CCNC(=O)C[C@H]1C[C@@]2(C(=O)OC)C(=C[C@H](C(C)(C)C)O[C@@H]2C)N(Cc2cccc3ccccc23)C1=O | -1 | . | 3 | -2 | -1 | . | .
CCN(CC)CC(O)CNc1ccnc2c(Cl)ccc(Cl)c12 (stereo not drawn) | 1 | 1 | 13* | 0 | 1 | 3 | 0
O=C(N=C1N=C2C=CC=CN2Cc2ccccc21)c1ccc(S(=O)(=O)N2CCOCC2)cc1 | 3 | 4 | 16* | 0 | 4.1* | 12* | 0
Cc1ccc(C(=O)NCCc2c[nH]c3ccccc23)c(C)c1 | 5 | 2 | 15* | 0 | 1 | 12* | 0
COc1ccc(-c2cc(=O)c3c(O)cc(O)cc3o2)cc1 | 0 | 1 | 13* | -1 | 4.1* | 15* | 1
Cc1ccc(-c2cc(C(=O)Nc3cccnc3)[nH]n2)c(O)c1C | 1 | 5.7* | 14* | -1 | 1 | 16* | 1
CC(C)(C)c1ccc(-c2nnc(SCC(=O)Nc3ccc(Oc4ccccc4)cc3)n2Cc2ccco2)cc1 | -3 | . | 1 | -1 | 0 | . | .
CN(C(=O)COC(=O)c1ccc2c(c1)OCO2)C1CCCCC1 | 1 | 2 | 13* | -1 | 1 | 7 | 0
O=C(c1cnn(-c2cccc(F)c2)c1)c1ccccc1O | 3 | 5.0* | 15* | 1 | 2 | 16* | 1
Cc1ccc(NC(=O)Nc2ccc3c(c2)OCO3)c(Br)c1 | 0 | 0 | 2 | -1 | 2 | . | .
Cc1cccc(NC(=S)NNC(=O)c2ccc3c(c2)OCO3)c1 | 3 | 3 | 18* | 0 | 3.9* | 13* | 0
Cc1cc2oc3c(c(=O)c2cc1C)C(c1ccc(F)cc1)N(CCCN1CCOCC1)C3=O (stereo not drawn) | -1 | 1 | 0 | -1 | -1 | . | .
CSC(=NS(=O)(=O)c1ccccc1)NNC(=O)c1c(-c2c(Cl)cccc2Cl)noc1C | 0 | . | -1 | -2 | 0 | . | .
COc1ccc(Nc2ncnc3c2c(C)c(C)n3CCO)cc1 | 3 | 3 | 16* | 1 | 4 | 17* | 1
CN(C)c1ccc(NC(=O)Nc2cccc(Cl)c2)cc1 | 5 | 3 | 17* | 0 | 2 | 16* | 1
O=C(c1ccccc1)c1ccc2c(c1)OCCCO2 | 6.2* | 4.6* | 15* | 0 | 1 | 18* | 1
CN(C)S(=O)(=O)c1cccc(C(=O)N=C2N=C3C=CC(Cl)=CN3Cc3ccccc32)c1 | 5 | 3 | 16* | 0 | 1 | 7 | 0
Cc1ccc(-c2nc3ccc(Br)cn3c2Cc2cccc(F)c2)cc1 | 1 | . | 21* | 0 | 3 | 10* | 1
CCCN(CCC)Cc1cc(=O)oc2cc(C)cc(C)c12 | -1 | . | 0 | 0 | -2 | . | .
COc1ccc(/C(C)=N\NC(=O)c2ccco2)cc1 | 3 | . | 24* | -1 | 4 | 10 | 0
CC(C)(C)c1ccc(NC(=O)c2ccsc2)cc1 | 6.5* | . | 17* | 1.0* | 3 | 16* | 1
SMILES | hcDAF12 agonist | DAX1 inh-1 | hgDAF12 agonist | ssDAF12 agonist | DAX1 inh-2 | hgDAF12 conf | LXRb DAF12 ctr
Cc1ccccc1CN1CCCCC(NC(=O)c2ccc(N(C)C)cc2)C1=O (stereo not drawn) | -4 | . | 2 | -1 | -2 | . | .
C(=N\NC1=Nc2cccc3cccc1c23)/c1cccnc1 | 5 | 2 | 16* | 0 | 0 | 11* | 0
Oc1ccc(-c2cnc3ccccc3n2)cc1 | 4 | 3 | 15* | -1 | 2 | 20* | 1
N/C(=N\OC(=O)c1cccc(Br)c1)c1ccc(Br)cc1 | 2 | 0 | 4 | 0 | 0 | . | .
CC(C)(C)N(Cc1cn(Cc2ccccc2)nn1)S(=O)(=O)c1ccc(N2CCCC2)cc1Br | -5 | . | -2 | -2 | 1 | . | .
C=CCN1[C@H](CO)[C@H](c2ccc(Br)cc2)[C@@H]1C#N | 2 | . | 2 | 0 | 1 | . | .
COc1cc(/C=N/NC(=O)CCC(=O)Nc2ccc(F)cc2)ccc1O | 0 | 1 | 24* | -1 | 0 | 0 | 0
CCN(CC)C(=O)CC[C@H]1CC[C@]2(CCCN(C(=O)c3ccccc3)C2)O1 | -1 | . | 0 | -2 | -1 | . | .
CCOc1cccc(/C=C/c2ccc3cccc(O)c3n2)c1OC | 3 | 1 | 10 | -1 | 0 | . | .
N/C(=N\OC(=O)Cc1ccccc1)c1ccccc1Cl | 4 | -1 | 14* | 0 | 2 | 6 | 0
c1ccc2c(c1)CN1C(=N2)COc2ccccc2C1c1nc2ccccc2[nH]1 (stereo not drawn) | 6.0* | . | 15* | 2.0* | 4.4* | 8 | 0
CC(=NNC(=O)c1ccncc1)c1ccccc1Cl | 0 | 0 | 2 | -1 | 0 | . | .
CC1(C(=O)NCC2CC2)CCN1C(=O)C/C=C/c1ccccc1 (stereo not drawn) | -3 | . | 1 | -1 | 0 | . | .
N#CCC[C@@H]1CC[C@]2(CCCN(C(=O)C3CCCC3)C2)O1 | -1 | . | 3 | -1 | 0 | . | .
CS(=O)(=O)N1CCCCC1c1cc(C(=O)Nc2cccc(C#N)c2)no1 (stereo not drawn) | -2 | . | 4 | -1 | 2 | . | .
CCCCOCCCNC(=O)C[C@H]1C(=O)N(Cc2ccc(OC)cc2)C2=CCCCC[C@@]21C(=O)OC | -3 | . | -3 | -1 | -1 | . | .
O=C(NC(=S)Nc1ccc(F)cc1)c1ccc2c(c1)OCCO2 | 4 | 3 | 17* | 0 | 3.7* | 11* | 1
CCOc1cc(N2CCOCC2)c(OCC)cc1NC(=O)COC(=O)CCOc1ccc(C(C)(C)C)cc1 | 0 | 0 | 0 | -1 | -1 | . | .
CCOC(=O)c1sc(NC(=O)c2sccc2C)cc1C | 6.4* | 3 | 17* | 1.2* | 2 | 17* | 1

Screens: PubChem BioAssay, The Scripps Research Institute Molecular Screening Center
